Test results: the supplement of paper PMC10849652
The full data set covers some 7,900 targets. This sample favours those with a hit. About 0.6% of all pairs of compound and target were hits.

These targets were tested with c1cn2cc(-c3ccc4cn[nH]c4c3)nc(Nc3ccc(N4CCOCC4)cc3)c2n1 [entospletinib] (assay: log2 fold change, soluble protein after heating vs DMSO (PISA); higher = thermal stabilisation; K562 cells, 10 uM, 30 min; active = over 0.2 and 3.5 SD of the protein, either way, in both replicates (recomputed)).
Procedure, shortened: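 Soluble protein was defined as the supernatant after 21,000xg for 90 min. It came from K562 cells at 2×10^6 cells/mL given 10 μM compound for 30 min, heated in aliquots for 3 min across 48°C-58°C, pooled, and extracted in PBS with 0.5% NP-40 at 4°C, and was quantified by TMTpro 16plex LC-MS/MS with equalised channel sums. Thermal stability against control samples, from duplicates, is reported as log2 fold change.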

Sequence of UniProt P25208 (P25208 whole entry, looked up): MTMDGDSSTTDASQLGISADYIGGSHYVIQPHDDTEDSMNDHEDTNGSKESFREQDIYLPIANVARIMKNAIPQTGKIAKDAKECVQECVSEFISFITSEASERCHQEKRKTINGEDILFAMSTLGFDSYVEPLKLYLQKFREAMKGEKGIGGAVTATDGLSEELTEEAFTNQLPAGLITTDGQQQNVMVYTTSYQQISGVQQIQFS
Sequence of UniProt Q9BZQ8 (Q9BZQ8 whole entry, looked up): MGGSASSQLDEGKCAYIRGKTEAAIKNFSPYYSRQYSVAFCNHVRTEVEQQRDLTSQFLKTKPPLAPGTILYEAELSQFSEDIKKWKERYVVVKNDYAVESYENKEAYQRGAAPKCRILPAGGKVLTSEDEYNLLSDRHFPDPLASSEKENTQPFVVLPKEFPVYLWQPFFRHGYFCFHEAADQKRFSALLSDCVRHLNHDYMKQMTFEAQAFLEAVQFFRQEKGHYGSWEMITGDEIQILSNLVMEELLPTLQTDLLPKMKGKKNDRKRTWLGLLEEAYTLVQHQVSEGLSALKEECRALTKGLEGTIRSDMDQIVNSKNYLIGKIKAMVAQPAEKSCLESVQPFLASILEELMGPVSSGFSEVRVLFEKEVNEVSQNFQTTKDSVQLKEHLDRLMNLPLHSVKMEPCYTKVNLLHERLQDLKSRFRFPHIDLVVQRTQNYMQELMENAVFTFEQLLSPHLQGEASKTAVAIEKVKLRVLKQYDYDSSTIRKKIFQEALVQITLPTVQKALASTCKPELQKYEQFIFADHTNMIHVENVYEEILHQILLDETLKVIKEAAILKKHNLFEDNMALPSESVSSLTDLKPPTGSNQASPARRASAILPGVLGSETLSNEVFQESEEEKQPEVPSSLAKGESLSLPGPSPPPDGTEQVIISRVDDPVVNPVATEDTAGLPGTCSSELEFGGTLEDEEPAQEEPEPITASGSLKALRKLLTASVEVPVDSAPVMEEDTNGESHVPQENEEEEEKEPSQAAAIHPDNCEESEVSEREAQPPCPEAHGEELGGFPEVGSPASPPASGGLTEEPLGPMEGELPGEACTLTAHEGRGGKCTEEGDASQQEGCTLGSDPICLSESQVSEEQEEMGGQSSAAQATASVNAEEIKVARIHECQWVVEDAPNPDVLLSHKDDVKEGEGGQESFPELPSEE
Sequence of UniProt Q8NI08 (Q8NI08 whole entry, looked up): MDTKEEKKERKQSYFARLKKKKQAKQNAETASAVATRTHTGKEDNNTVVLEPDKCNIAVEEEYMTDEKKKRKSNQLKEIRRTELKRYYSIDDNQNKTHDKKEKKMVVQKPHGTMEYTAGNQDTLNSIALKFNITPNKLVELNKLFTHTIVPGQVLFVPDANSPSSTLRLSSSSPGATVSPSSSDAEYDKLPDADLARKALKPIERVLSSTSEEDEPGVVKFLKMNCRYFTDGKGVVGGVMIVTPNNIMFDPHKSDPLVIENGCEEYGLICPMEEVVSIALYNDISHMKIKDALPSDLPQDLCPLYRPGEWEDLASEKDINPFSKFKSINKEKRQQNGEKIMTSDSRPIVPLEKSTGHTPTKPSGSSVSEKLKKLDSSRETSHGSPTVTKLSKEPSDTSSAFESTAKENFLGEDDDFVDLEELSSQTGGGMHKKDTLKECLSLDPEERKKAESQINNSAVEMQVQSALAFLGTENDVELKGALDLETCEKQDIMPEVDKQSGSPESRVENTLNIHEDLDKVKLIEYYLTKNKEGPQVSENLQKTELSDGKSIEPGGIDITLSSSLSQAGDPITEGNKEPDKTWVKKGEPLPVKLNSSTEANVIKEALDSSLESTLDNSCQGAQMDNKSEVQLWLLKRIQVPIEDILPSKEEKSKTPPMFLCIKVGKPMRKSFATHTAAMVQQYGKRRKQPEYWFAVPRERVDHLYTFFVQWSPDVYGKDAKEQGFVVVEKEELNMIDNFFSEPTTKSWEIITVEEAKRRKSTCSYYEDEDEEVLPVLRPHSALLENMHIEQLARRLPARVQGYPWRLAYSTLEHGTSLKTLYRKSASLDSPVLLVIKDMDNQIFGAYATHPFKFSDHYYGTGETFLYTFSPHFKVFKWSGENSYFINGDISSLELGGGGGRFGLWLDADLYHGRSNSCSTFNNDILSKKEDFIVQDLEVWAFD
Sequence of UniProt Q9UMY1 (Q9UMY1 whole entry, looked up): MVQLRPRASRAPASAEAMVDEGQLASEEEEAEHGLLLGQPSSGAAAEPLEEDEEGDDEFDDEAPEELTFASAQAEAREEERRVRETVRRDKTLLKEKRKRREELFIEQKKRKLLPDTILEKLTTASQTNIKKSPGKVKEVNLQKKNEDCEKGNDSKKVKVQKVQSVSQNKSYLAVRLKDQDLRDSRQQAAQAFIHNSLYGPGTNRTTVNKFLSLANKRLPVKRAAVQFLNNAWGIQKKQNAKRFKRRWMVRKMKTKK
Sequence of UniProt Q01804 (Q01804 whole entry, looked up): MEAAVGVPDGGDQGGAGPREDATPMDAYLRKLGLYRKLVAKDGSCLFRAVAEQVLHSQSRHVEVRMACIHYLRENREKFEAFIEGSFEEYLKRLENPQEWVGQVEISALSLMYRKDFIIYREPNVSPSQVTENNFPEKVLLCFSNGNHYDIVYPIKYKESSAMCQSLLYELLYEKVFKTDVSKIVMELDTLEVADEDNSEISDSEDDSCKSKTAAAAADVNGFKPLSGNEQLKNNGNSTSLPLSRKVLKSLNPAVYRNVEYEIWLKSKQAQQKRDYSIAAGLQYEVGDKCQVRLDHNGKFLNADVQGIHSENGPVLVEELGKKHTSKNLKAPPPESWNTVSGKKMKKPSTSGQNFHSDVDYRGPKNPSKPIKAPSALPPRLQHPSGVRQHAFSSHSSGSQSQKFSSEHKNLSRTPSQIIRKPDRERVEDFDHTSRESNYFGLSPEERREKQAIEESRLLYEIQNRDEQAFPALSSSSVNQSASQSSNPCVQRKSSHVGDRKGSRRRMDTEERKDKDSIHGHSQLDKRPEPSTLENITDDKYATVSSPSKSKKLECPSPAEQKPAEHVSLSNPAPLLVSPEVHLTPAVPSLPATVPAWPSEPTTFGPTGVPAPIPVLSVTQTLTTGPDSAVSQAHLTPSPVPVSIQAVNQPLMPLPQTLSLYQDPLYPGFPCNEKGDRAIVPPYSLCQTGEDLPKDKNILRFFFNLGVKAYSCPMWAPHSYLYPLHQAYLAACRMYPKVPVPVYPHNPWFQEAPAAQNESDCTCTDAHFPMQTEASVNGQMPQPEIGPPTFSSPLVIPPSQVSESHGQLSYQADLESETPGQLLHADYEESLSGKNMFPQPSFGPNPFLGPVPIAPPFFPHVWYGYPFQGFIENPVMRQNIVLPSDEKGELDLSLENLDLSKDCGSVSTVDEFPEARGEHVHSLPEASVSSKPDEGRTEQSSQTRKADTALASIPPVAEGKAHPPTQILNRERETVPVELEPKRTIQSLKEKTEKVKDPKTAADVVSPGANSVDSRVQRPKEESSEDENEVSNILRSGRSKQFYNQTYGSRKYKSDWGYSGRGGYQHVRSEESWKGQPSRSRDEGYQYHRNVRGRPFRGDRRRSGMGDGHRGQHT
Sequence of UniProt Q9H000 (Q9H000 whole entry, looked up): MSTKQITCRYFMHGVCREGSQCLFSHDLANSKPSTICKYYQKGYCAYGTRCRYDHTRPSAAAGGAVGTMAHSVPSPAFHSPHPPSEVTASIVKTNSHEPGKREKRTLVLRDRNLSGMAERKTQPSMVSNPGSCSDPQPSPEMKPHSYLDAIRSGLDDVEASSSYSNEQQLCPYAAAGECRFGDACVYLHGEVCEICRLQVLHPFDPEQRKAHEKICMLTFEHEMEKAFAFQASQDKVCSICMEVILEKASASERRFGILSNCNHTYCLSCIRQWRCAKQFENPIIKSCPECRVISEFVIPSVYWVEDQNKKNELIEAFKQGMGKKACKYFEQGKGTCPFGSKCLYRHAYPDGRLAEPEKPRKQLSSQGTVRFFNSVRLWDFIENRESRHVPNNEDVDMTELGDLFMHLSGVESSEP
Sequence of UniProt Q8WV92 (Q8WV92 whole entry, looked up): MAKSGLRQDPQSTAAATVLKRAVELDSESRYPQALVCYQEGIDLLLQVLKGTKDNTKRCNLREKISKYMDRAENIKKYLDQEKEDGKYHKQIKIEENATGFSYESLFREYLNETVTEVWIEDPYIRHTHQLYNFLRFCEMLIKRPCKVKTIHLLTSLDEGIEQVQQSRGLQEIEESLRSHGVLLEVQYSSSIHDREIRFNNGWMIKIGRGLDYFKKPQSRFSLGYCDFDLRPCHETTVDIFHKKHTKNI
Sequence of UniProt Q14149 (Q14149 whole entry, looked up): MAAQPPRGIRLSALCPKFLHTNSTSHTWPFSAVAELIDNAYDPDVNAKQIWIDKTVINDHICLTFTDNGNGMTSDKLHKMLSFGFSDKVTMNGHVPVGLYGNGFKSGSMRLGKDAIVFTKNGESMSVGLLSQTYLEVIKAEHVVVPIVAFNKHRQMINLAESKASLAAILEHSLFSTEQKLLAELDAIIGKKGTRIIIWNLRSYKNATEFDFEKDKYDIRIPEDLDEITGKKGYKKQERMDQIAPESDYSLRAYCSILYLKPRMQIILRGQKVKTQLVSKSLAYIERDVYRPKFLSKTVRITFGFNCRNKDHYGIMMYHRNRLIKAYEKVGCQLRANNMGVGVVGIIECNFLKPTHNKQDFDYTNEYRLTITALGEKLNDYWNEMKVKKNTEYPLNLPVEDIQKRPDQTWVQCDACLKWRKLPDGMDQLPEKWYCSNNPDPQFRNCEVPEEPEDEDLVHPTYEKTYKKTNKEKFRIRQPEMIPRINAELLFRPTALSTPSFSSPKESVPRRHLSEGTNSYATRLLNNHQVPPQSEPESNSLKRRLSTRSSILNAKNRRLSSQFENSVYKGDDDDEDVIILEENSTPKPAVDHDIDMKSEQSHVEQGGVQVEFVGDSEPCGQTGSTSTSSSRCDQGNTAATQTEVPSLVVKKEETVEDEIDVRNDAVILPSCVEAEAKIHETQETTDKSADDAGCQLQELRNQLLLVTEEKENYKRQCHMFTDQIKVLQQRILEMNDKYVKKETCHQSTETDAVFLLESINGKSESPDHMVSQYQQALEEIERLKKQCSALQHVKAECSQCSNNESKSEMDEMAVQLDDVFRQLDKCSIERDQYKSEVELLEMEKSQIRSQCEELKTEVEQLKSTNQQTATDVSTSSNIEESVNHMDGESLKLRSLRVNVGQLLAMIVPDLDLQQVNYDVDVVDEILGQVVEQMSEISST

log2 fold change, inactive:
NR2C2AP isoform 2 (UniProt Q86WQ0) 0.004
MOV10 (UniProt Q9HCE1) 0.14
MLST8 (UniProt Q9BVC4) -0.06
NUDT6 (UniProt P53370) 0.127
NOB1 (UniProt Q9ULX3) -0.013
NA (UniProt B2RBV5) -0.058
NIBAN1 (UniProt Q9BZQ8) 0.055
NECTIN2 isoform 2 (UniProt Q92692) -0.003
NOS1AP (UniProt O75052) -0.337
NCAPD2 (UniProt Q15021) 0.031
MORF4L2 (UniProt Q15014) -0.038
NOL7 (UniProt Q9UMY1) 0.033
OXSM (UniProt Q9NWU1) -0.023
NAGPA (UniProt Q9UK23) -0.109
NUP107 (UniProt P57740) -0.072
MNAT1 (UniProt P51948) -0.065
MKRN2 (UniProt Q9H000) -0.038
MON1B (UniProt Q7L1V2) 0.017
NFYB (UniProt P25208) 0.04
NOP58 (UniProt Q9Y2X3) 0.085
MORC3 (UniProt Q14149) -0.088
OTUD4 (UniProt Q01804) 0.105
OTULIN (UniProt Q96BN8) 0.1
MITD1 (UniProt Q8WV92) -0.133
MRPS22 (UniProt P82650) 0.057
OVCA2 (UniProt Q8WZ82) -0.031
ORC5 (UniProt O43913) 0.012
NDUFS7 (UniProt O75251) 0.006
MT-ATP6 (UniProt P00846) 0.029
NARS2 (UniProt Q96I59) -0.01
NMNAT1 (UniProt Q9HAN9) 0.084
NOL11 (UniProt Q9H8H0) -0.05
NCOA7 (UniProt Q8NI08) 0.003
OTUD6B (UniProt Q8N6M0) -0.028
